# Measured values as given in PubChem BioAssay AID2314 (National Center for Advancing Translational Sciences (NCATS), 2010).
# “And” between values parts separate entries of the source, which are not always exact repeats. Equal values may be shown once. Among all 300,000 compounds or so, about 37,000 (12%) were called active. Rule as the data show it: active = max response mostly above about 13% (no sharp cut-off); inactive = mostly below about 14%. Only a selection was taken, and actives are over-represented in it overall.
# Assay: Cycloheximide Counterscreen for Small Molecule Inhibitors of Shiga Toxin; also: read at 38.3 µM for the half of the compounds with a filed dose; 0% is about no effect
# Conditions: cell reporter, cycloheximide protein synthesis inhibition counterscreen; hits give high values
row,SMILES,max response
1,CSc1ccc(S(=O)(=O)N2CCC(C(=O)NCc3ccncc3)CC2)cc1,-2.48% (inactive)
2,Cc1ccc(C(=O)N/C(=C/c2ccc(-c3cccc([N+](=O)[O-])c3)o2)C(=O)NCCCN(C)C)cc1,-1.07% (inactive)
3,COc1ccc(OC)c(S(=O)(=O)N(C)CC(=O)N2CCN(c3ccccc3)CC2)c1,6.23% (inactive)
4,COc1cccc(C2CC(c3ccccc3)=NN2S(=O)(=O)c2ccccc2)c1OC (stereo not given),0.319% (inactive)
5,CCOc1ccc(-n2c(SCC(=O)OC)nc3sc4c(c3c2=O)CCN(C)C4)cc1,-9.49% (inactive)
6,Cc1nc2cc3c(cc2s1)OCO3,-2.58% (inactive)
7,COc1cc(OC)cc(C(=O)N[C@H](C(=O)OCC(=O)NC(C)c2ccccc2)C(C)C)c1 (stereo not given in full),6.33% (inactive)
8,O=C1c2ccccc2S(=O)(=O)N1Cc1c(F)cccc1Cl,-0.645% (inactive)
9,O=C(C(Cc1ccccc1)n1cccc1)N1CCN(C2CCCCC2)CC1 (stereo not given),-4.26% (inactive)
10,CCC(C)NCC(=O)Nc1ccc([N+](=O)[O-])cc1C(=O)Nc1ccccc1F (stereo not given),9.91% (inactive)
11,Brc1ccc2ncnc(NCc3cccnc3)c2c1,8.06% (inactive)
12,CCOC(=O)Cc1csc(NC(=O)C(C)(C)C)n1,26.6% (active)
13,O=C(CO/N=C/c1ccc(OC(F)F)cc1)NCc1ccc(F)cc1,-1.6% (inactive)
14,Cc1ccc(CSCCNC(=O)CN(c2ccc(F)cc2)S(C)(=O)=O)cc1,-2.68% (inactive)
15,COc1cc(NS(=O)(=O)c2ccc3ccccc3c2)c2ncccc2c1,-1.06% (inactive) and -1.79% (inactive)
16,O=C(NCCc1ccccc1)Oc1ccc(Cl)cc1,48.1% (active)
17,C/C(=N\Nc1nc(Nc2ccccc2)nc(N2CCOCC2)n1)c1cccs1,14.5% (inactive)
18,O=C(COc1ccc2c(c1)CCC2)N1CCN(c2ccc(F)cc2)CC1,-1.09% (inactive)
19,CCNC(=S)NNC(=O)Cc1ccccc1,-1.87% (inactive)
20,COc1ccc(-c2nc3c(s2)CCc2onc(-c4ccc(OC)cc4)c2-3)cc1,-2.4% (inactive)
21,Cc1cccc(N2CCN(c3ccc(C(N)=O)cc3[N+](=O)[O-])CC2)c1C,-1.03% (inactive)
22,COc1cc(C2CC(=O)c3cnc(NC(C)=O)nc3C2)cc(OC)c1OC (stereo not given),-4.71% (inactive)

row,SMILES,max response
1,Cc1nn(-c2ccccc2)c(C)c1NC(=O)CCl,17.3% (inactive)
2,CC(C)c1ccc(OCC(=O)N2CCCN(C)CC2)cc1,14.8% (inactive)
3,CCCCc1ccc(NC(=O)NCc2cccnc2)cc1,16% (inactive)
4,Cc1ccc2nc(-c3ccc(NC(=O)CN(C)S(=O)(=O)c4ccccc4)cc3)sc2c1,41.9% (active)
5,COc1ccc(C)cc1NC(=S)N1CCOCC1,-2.32% (inactive)
6,O=C1NC(=Nc2ccc(Cl)cc2)SC1Cc1cccc(Cl)c1Cl (stereo not given),-3.08% (inactive)
7,CC(C)CC(=O)Nc1nnc(S(=O)(=O)N(C)c2ccc(Cl)cc2)s1,-2.39% (inactive)
8,COc1ccc(CCN2CC(C(=O)NCCN3CCNC3=O)CCC2=O)cc1 (stereo not given),7.2% (inactive)
9,O=C(Nc1ccccc1N1CCOCC1)c1csc2c1CCCC2,8.7% (inactive)
10,CC(=O)Nc1cccc(/C(C)=N/NC(=O)c2c(-c3ccccc3Cl)noc2C)c1,0.404% (inactive)
11,N/C(=N\OC(=O)CCC1CCCCC1)c1ccccn1,38.6% (active)
12,O=c1c2ccccc2nc2n1C(CSCc1cccc(C(F)(F)F)c1)CS2 (stereo not given),1.18% (inactive)
13,O=C(CSc1nnc2ccccn12)c1ccccc1,49.5% (active)
14,COc1ccc(CNC(=O)c2ccc(Br)s2)cc1OC,10.2% (inactive)
15,Cc1ccc(SCCN2C(=O)NC(C)(C)C2=O)cc1,-0.406% (inactive)
16,O=C(Nc1ccc(Cl)cn1)c1ccc2c(c1)OCCO2,37.5% (active)
17,Cc1cccc(C(=O)NCCCN2CCCC2=O)c1,-1.36% (inactive)
18,COC(=O)C1=CN(Cc2ccc(OC)c(OC)c2)C=C(C(=O)OC)C1c1cccs1,8.87% (inactive)
19,Cc1nn(C)cc1C(=O)Nc1ccccc1Br,9.35% (inactive)
20,Cc1ccccc1N1CC(C(=O)Nc2ccc3c(c2)OCO3)CC1=O (stereo not given),15.7% (inactive)
21,CC(=O)c1ccc(NC(=O)C(C)NCc2ccc(Cl)cc2)cc1 (stereo not given),32.7% (active)
22,Cc1coc2c1c(C)cc1oc(=O)c(CC(=O)NCC(=O)N[C@H](C(=O)O)C(C)C)c(C)c12,-5.82% (inactive)

row,SMILES,max response
1,CCN(CC)C(=O)CSc1nnc(-c2ccc(S(=O)(=O)NCc3ccccc3Cl)cc2)o1,-0.581% (inactive)
2,CN(C)Cc1ccc(F)cc1Sc1cc(Cl)ccc1Cl,-1.42% (inactive)
3,COc1ccccc1C(=O)NNC(=O)c1ccc(NC(=O)c2ccccc2)cc1,-2.29% (inactive)
4,C[C@H](NC(=O)OC(C)(C)C)c1nnc(SCC(N)=O)o1,1.54% (inactive)
5,COc1cc(/C=C(\C#N)c2nc3ccccc3[nH]2)ccc1O,43.6% (active)
6,O=C(CN1C(=O)NC2(CCCCC2)C1=O)NCCc1c[nH]c2ccccc12,-0.529% (inactive)
7,CCCCNC(=O)CCn1nc(-c2ccc(Cl)cc2)ccc1=O,-0.835% (inactive)
8,COC(=O)c1ccc(CSc2nncn2C)cc1,62.2% (active)
9,COc1ccc(N2CCN(C(=O)[C@@H](NC(=O)c3cc(OC)cc(OC)c3)C(C)C)CC2)cc1,-0.698% (inactive)
10,COC(=O)C1=C(C)N(C)C(=O)NC1c1ccc([N+](=O)[O-])o1 (stereo not given),-2.81% (inactive)
11,CCOc1cc(/C=C2\SC(N3CCCCC3)=NC2=O)ccc1O,36.3% (active)
12,CCc1ccccc1NC(=O)CCOc1ccccc1,0.846% (inactive)
13,O=C(NCCCN1CCOCC1)c1cc(-c2ccccc2F)no1,28% (active)
14,Cc1c(C)c2ccc(OCC(=O)N3CCN(c4cccc(Cl)c4)CC3)cc2oc1=O,-3.72% (inactive)
15,O=C(c1cccs1)N(C(=O)c1cccs1)c1ccccn1,21.4% (active)
16,C=CCNC(=O)COc1coc(CN2CCN(Cc3ccccc3)CC2)cc1=O,-1.91% (inactive)
17,Cc1ccc(Nc2ncnc3c2cnn3C)c(C)c1,1.06% (inactive)
18,Cc1ccccc1N1CCN(S(=O)(=O)c2ccc3ccccc3c2)CC1,-1.83% (inactive)
19,Nc1ccc(-c2sc(N)nc2-c2ccccc2)cc1,1.13% (inactive)
20,CN1C(=O)C(CC(=O)Nc2ccccc2)S/C1=N/c1nccs1 (stereo not given),-0.83% (inactive)
21,C=CCc1cc(S(=O)(=O)c2ccc(O)c(CC=C)c2)ccc1O,-2.33% (inactive)
